For assay [1], the target named is Luciferin 4-monooxygenase (Photinus pyralis) (UniProt P08659). The experiment in a line: qHTS assay to identify small molecule inhibitors of firefly luciferase (AID 1224835). Also: nearly all actives have a fitted effect of over 25% in size. Also: potency is read from the fitted curve at half-maximal effect. The procedure, abridged: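 Quantitative HTS format; KM concentrations of both substrates. Purified P. pyralis FLuc activity quantified from luminescence images.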
Assay [2] in a line: qHTS assay to identify small molecule agonists of the constitutive androstane receptor (CAR) signaling pathway - cell viability counter screen (AID 1224836). Also: nearly all actives have a fitted effect of over 45% in size. Also: potency is read from the fitted curve at half-maximal effect. The procedure, abridged: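 HepG2 cells stably carrying hCAR and a CYP2B6-2.2kb reporter; 15-concentration compounds plus PK11195 (final 0.75 uM), 23 hr at 37 C/5% CO2. Viability read by CellTiter-Fluor fluorescence.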
In general terms: Quantitative high-throughput screening tests each substance at several concentrations.

Assay [3] in a line: qHTS assay to identify small molecule antagonists of the constitutive androstane receptor (CAR) signaling pathway - cell viability counter screen (AID 1224837). Also: nearly all actives have a fitted effect of over 45% in size. Put shortly: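 HepG2 cells stably carrying hCAR and CYP2B6-2.2kb reporter, stimulated with 50 nM CITCO and compounds at 15 concentrations for 23 h at 37 C. Viability measured by CellTiter-Fluor fluorescence.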
The nature of assay [4]: qHTS assay to identify small molecule antagonists of the estrogen related receptor signaling pathway with the pleiotropic PPARgamma coactivator (PGC) from Tox21 10K library - cell viability counter screen (AID 1224840; active = well fitted cell-killing curve with a large enough effect in the repeat runs, not every such curve was filed as active; also: nearly all actives have a fitted effect of over 40% in size). The procedure, abridged:
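PGC/ERR cells (2,000/well) plated 6 h, then compound-treated for 17.5 h at 37 C. Viability measured by CellTiter-Fluor fluorescence after 30 min at 37 C, multiplexed with the pathway assay.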

For assay [5], the target named is Thyrotropin receptor (Homo sapiens) (UniProt P16473). The experiment in a line: qHTS assay to identify small molecule agonists of the thyroid stimulating hormone receptor (TSHR) signaling pathway (AID 1224843; calls by dose curve; also: nearly all actives have a fitted effect of over 45% in size). Put shortly: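 TSHR-expressing HEK293 cells (800 per well) were exposed to compounds for 30 min at room temperature. cAMP was then detected by HTRF competition with cAMP-d2 and anti-cAMP cryptate, read after 1 h at room temperature. Fifteen concentrations, triplicate.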

Assay [6] in a line: qHTS assay to identify small molecule agonists of the hypoxia (HIF-1) signaling pathway - cell viability counter screen (AID 1224844; calls by dose curve; also: nearly all actives have a fitted effect of over 50% in size). Put shortly: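 HRE-bla ME-180 cells, 2,000/well in 0.5% dialyzed FBS medium, treated 17 h at 37C with compounds. Viability read in the same wells as the bla reporter, by CellTiter-Glo luminescence after 30 min at room temperature.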
A short description of assay [7]: qHTS assay to identify small molecule agonists of the hypoxia (HIF-1) signaling pathway (AID 1224846; active = well fitted activation curve with a large enough effect in the signal ratio in the repeat runs, not every such curve was filed as active; the % refers to the signal ratio). Put shortly: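 HRE-bla ME-180 beta-lactamase reporter cells in medium with 0.5% dialyzed FBS, pre-incubated 5 h then exposed to compounds 17 h at 37C, 5% CO2; reporter induction read with CCF4-AM FRET substrate.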
Assay [8] can be described thus: qHTS assay to identify small molecule agonists of H2AX - cell viability counter screen (AID 1224847; calls by dose curve; also: top concentration of the series differs between compounds; nearly all actives have a fitted effect of over 30% in size). Put shortly: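 CHO-K1 cells plated overnight at 37C, then exposed 3 h at 37C to compounds at 15 concentrations (0.76% DMSO final). Viability by CellTiter-Glo luminescence after 30 min at room temperature.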
The nature of assay [9]: qHTS RealTime-Glo MT Cell Viability Assay in HepG2 cells - 24 hour (AID 1224867). Also: nearly all actives have a fitted effect of over 50% in size. The procedure, abridged:
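Cells + NanoLuc/prosubstrate dispensed (600 cells/well) → 5 h at 37 C/5% CO2 → compounds in DMSO transferred → 40 h incubation at 37 C, luminescence read at 0, 8, 16, 24, 32, 40 h.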

Assay [10] is described as follows: A CellTox Green Cytotoxicity Assay to monitor cytotoxicity in HEK293 cells - 40 hour (AID 1224871). Also: nearly all actives have a fitted effect of over 45% in size. Put shortly:
(§1)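 HEK293 cells, 600/well, were preincubated 5 hours and then exposed to compounds at 37 C for up to 40 hours. A cell-impermeant cyanine dye staining dead-cell DNA was read by fluorescence at 0, 8, 16, 24, 32 and 40 h time points.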

Assay [11] can be described thus: qHTS assay to identify small molecule agonists of H2AX (AID 1224845; active = well fitted activation curve with a large enough effect in the signal ratio in the repeat runs, not every such curve was filed as active; the % refers to the signal ratio). Put shortly:
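Wild-type CHO-K1 cells plated overnight, then exposed 3 hr at 37C to compounds at 15 concentrations (0.76% DMSO). Lysed, then HTRF anti-pH2AX(S139)-cryptate/anti-H2AX-d2 detection after 24 hr at room temperature; emissions 665 and 620 nm.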

Assay [12] is described as follows: qHTS RealTime-Glo MT Cell Viability Assay in HEK293 cells - 32 hour (AID 1224868). Also: nearly all actives have a fitted effect of over 50% in size. Also: potency is read from the fitted curve at half-maximal effect. Put shortly: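 Tox21 10K qHTS, HEK293, 600 cells/well, RealTime-Glo reagent co-dispensed with cells; 5 h preincubation, compound by pintool, 37 C, luminescence at 0–40 h.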
Assay [13] can be described thus: A CellTox Green Cytotoxicity Assay to monitor cytotoxicity in HEK293 cells - 0 hour (AID 1224869). Also: nearly all actives have a fitted effect of over 50% in size. Put shortly:
as §1

A short description of assay [14]: qHTS RealTime-Glo MT Cell Viability Assay in HepG2 cells - 40 hour (AID 1224870). Also: nearly all actives have a fitted effect of over 50% in size. The procedure, abridged:
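HepG2 cells mixed with RealTime-Glo MT reagents (NanoLuc plus cell-permeant prosubstrate) were seeded at 600 cells/well, incubated 5 h at 37 C/5% CO2, then pinned with compounds in DMSO; nonlytic luminescence tracked viability during 40 h treatment.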

The target in assay [15] is Nuclear receptor subfamily 1 group I member 3 (Homo sapiens) (UniProt Q14994). The experiment in a line: qHTS assay to identify small molecule antagonists of the constitutive androstane receptor (CAR) signaling pathway (AID 1224838). Also: nearly all actives have a fitted effect of over 40% in size. Put shortly: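 HepG2 cells stably carrying hCAR and a CYP2B6-2.2kb luciferase reporter, seeded 4 hrs before compound (15 concentrations). Stimulated with 50 nM CITCO for 24 hr at 37 C. ONE-Glo luminescence read after 30 min at room temperature.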

Assay [16] shares this target. The experiment in a line: qHTS assay to identify small molecule agonists of the constitutive androstane receptor (CAR) signaling pathway (AID 1224839). Also: nearly all actives have a fitted effect of over 15% in size. The procedure, abridged:
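HepG2 cells stably co-transfected with hCAR and a CYP2B6-2.2kb luciferase reporter; compounds at 15 concentrations with 0.75 uM PK11195 present. After 24 hr at 37 C, luciferase read by ONE-Glo luminescence.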

A short description of assay [17]: qHTS assay to identify small molecule antagonists of the estrogen related receptor signaling pathway with the pleiotropic PPARgamma coactivator (PGC) from Tox21 10K library (AID 1224841; call rule not given here). Put shortly: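 PGC/ERR cell line, 2,000 cells/well, pre-incubated 6 hours at 37 C, then exposed to compounds for 18 hours at 37 C; luciferase read with One-Glo luminescence after 30 min at room temperature.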

The nature of assay [18]: qHTS assay to identify small molecule agonists of the estrogen related receptor signaling pathway with the pleiotropic PPARgamma coactivator (PGC) from Tox21 10K library (AID 1224842). Also: nearly all actives have a fitted effect of over 15% in size. The procedure, abridged:
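PGC/ERR reporter cells (NTP line) were seeded 2,000 per well, rested 6 h at 37 C/5% CO2, then pin-dosed with compounds in DMSO for 18 h at 37 C; luciferase read by One-Glo luminescence after 30 min at room temperature.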

Assay [19] is described as follows: qHTS assay to identify small molecule antagonists of the estrogen related receptor (ERR) signaling pathway from Tox21 library (AID 1224848). Also: nearly all actives have a fitted effect of over 50% in size. The procedure, abridged:
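Cells: ERR line, 2,000/well; 6 h preincubation 37 C/5% CO2. Cpd in DMSO via pin tool; 18 h, 37 C. ONE-Glo, 30 min RT, luminescence.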

Assay [20] in a line: qHTS assay to identify small molecule agonists of the estrogen related receptor (ERR) signaling pathway from Tox21 library (AID 1224849; calls by dose curve; also: nearly all actives have a fitted effect of over 15% in size). Conditions: ERR reporter cell line, ONE-Glo luciferase, 18 h; at 92.4 µM (top of the series) unless noted. The procedure, abridged:
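ERR reporter cells (NTP line) pre-incubated 6 hours at 37 C, then exposed to compounds for 18 hours at 37 C. ONE-Glo luciferase luminescence was read after 30 minutes at room temperature.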

SMILES strings stand for the structures. A number with no mark means an inactive call. Results filed as inconclusive are left out. Active and inactive are the calls of the source. Unless noted, calls follow the shape of the dose curve; as a rule, active = well fitted curve in the direction sought with a large enough effect in the repeat runs; inconclusive = weak or mixed curves; inactive = no such curve, though single readings can be large; an effect the other way counts as inactive or inconclusive.
% is scaled to controls: 0 for no effect and ±100 for the full control effect.

Sequence of Nuclear receptor subfamily 1 group I member 3 (Homo sapiens) (Q14994 whole entry, looked up): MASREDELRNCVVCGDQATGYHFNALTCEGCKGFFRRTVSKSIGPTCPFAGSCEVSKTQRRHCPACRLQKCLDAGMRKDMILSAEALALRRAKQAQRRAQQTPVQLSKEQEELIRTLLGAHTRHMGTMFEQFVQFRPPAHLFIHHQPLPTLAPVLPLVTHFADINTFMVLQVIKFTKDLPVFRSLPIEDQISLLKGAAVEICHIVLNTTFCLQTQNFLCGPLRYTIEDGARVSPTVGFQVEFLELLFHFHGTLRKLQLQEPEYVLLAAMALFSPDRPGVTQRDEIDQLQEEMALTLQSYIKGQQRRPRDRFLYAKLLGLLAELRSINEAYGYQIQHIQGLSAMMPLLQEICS
Sequence of Luciferin 4-monooxygenase (Photinus pyralis) (P08659 whole entry, looked up): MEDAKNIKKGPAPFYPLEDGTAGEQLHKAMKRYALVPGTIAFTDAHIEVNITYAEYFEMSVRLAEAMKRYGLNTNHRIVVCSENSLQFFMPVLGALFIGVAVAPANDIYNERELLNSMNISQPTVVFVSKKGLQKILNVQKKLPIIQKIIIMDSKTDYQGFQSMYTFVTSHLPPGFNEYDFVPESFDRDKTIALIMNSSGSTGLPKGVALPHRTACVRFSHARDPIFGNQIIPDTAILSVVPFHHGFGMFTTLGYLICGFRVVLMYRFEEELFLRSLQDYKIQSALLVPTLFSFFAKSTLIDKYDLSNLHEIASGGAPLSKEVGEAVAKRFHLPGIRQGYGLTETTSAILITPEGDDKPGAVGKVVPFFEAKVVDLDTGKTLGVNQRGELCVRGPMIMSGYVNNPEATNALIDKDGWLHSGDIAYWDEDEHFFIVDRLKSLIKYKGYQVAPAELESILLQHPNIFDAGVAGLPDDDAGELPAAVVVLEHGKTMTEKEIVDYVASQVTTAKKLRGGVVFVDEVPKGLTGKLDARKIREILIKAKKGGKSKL
Sequence of Thyrotropin receptor (Homo sapiens) (P16473 whole entry, looked up): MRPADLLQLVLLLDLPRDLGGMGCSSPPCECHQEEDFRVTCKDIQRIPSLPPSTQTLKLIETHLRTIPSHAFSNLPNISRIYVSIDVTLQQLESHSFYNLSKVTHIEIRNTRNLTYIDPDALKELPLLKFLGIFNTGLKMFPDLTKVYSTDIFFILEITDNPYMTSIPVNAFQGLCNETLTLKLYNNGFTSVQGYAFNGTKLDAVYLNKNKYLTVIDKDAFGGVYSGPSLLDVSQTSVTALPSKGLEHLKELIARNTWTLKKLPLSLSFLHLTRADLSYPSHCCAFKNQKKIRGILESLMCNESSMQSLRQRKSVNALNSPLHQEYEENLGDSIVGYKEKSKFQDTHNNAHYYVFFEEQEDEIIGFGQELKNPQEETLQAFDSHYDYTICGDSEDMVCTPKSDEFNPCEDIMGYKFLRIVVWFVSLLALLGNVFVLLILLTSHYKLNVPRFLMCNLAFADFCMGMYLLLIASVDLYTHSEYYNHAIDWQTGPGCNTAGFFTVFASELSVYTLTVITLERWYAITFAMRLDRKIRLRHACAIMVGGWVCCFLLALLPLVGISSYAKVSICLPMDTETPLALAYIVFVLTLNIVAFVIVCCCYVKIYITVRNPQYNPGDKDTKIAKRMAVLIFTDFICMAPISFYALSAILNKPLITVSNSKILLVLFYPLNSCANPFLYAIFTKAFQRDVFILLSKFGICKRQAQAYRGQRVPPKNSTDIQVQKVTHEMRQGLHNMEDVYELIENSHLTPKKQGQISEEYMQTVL

Regarding `OCC(CBr)(CBr)CBr`, the Potency in assay [1] is 70.7 µM (active). In addition, the Potency result in assay [2], in assay [3], in assay [4], in assay [5], in [6] and in assay [8] was “inactive” each time. Moreover, the Potency entry in assay [9] and in assay [10] was “inactive” in each case. Moreover, in [7], the compound was classed as inactive.
Turning to `O=C1CCCCC1C1CCCCC1` (centres undefined), the Potency entry in [1], in assay [2], in assay [3], in [4], in assay [5] and in assay [11] was “inactive” each time. The Potency entry in assay [8], in assay [9], in assay [12], in assay [13], in assay [14] and in [10] was “inactive” throughout. In addition, the compound was classed as inactive in assay [7].
`CC(C)CC(=O)OCc1ccccc1`: the Potency result in [1], in [2], in assay [15], in assay [4], in [6] and in [8] was “inactive” throughout. In addition, the Potency result in assay [9], in assay [12], in [13], in assay [14] and in assay [10] was “inactive” throughout. In addition, the result in assay [7] was inactive.
`Cc1cc2c(s1)Nc1ccccc1N=C2N1CCN(C)CC1`: the Potency entry in [1], in [15], in assay [16], in [4], in assay [17] and in [18] was “inactive” throughout. In addition, the Potency result in assay [6], in assay [11], in assay [8], in [19], in [9] and in assay [12] was “inactive” each time. The Potency result in [13], in assay [14] and in [10] was “inactive” throughout. Also, the Potency in assay [2] is 8.41 µM (active). For the same compound, in assay [7], the outcome was inactive. In addition, the activity change, positive = activation in [20] was -1.9% [at 42.5 µM].
Regarding `C=CCCCCCCCCO`, the Potency result in [1], in assay [2], in assay [3], in [4], in assay [5] and in assay [6] was “inactive” throughout. The Potency result in assay [11], in assay [9], in assay [12], in assay [13] and in assay [14] was “inactive” each time. Also, the compound was classed as inactive in assay [7].
As to `CC1=CC(=O)CC(C)(C)C1=O`, the Potency entry in assay [1], in assay [2], in assay [15], in assay [16], in assay [4] and in assay [5] was “inactive” throughout. The Potency entry in assay [6], in assay [8], in [9], in assay [12], in [13] and in assay [10] was “inactive” throughout. In addition, in assay [7], the compound was classed as inactive.
For `NC(=O)NS(=O)(=O)c1ccc(Cl)cc1`, the Potency result in assay [1], in assay [2], in [15], in [16], in [4] and in [5] was “inactive” each time. Moreover, the Potency result in [6], in assay [11], in assay [8], in assay [9], in assay [12] and in assay [14] was “inactive” in each case. Also, in assay [10], the Potency entry is “inactive”. Further, the call in [7] was inactive.
As to `Cc1ccc(C(C)C)cc1O`, the Potency entry in assay [1], in [2], in [3], in [4], in assay [11] and in assay [9] was “inactive” each time. The Potency entry in assay [13] and in assay [14] was “inactive” each time. The outcome in assay [7] was inactive.
Consider `CCC(=O)c1ccc2c(c1)N(CCCN(C)C)c1ccccc1S2`, for which the Potency entry in [1], in assay [2], in [15], in assay [11], in assay [8] and in [9] was “inactive” each time. For the same compound, the Potency result in assay [13] and in [14] was “inactive” each time. Also, the result in assay [7] was inactive. In assay [12], the Potency is 16.9 µM (active).
As to `C[C@]12C(=O)OC(=O)[C@H]1[C@H]1C=C[C@@H]2C1`, the Potency result in assay [1], in assay [2], in assay [15], in [16], in assay [4] and in assay [17] was “inactive” each time. The Potency result in [18], in [5], in [11], in assay [8], in assay [19] and in [9] was “inactive” each time. For the same compound, the Potency entry in assay [12], in assay [13], in [14] and in assay [10] was “inactive” each time. Moreover, the compound was classed as inactive in assay [7]. Besides, the activity change, positive = activation in assay [20] was 0.566%.

These data come from PubChem BioAssay (Tox21).
